Compound activity (PubChem BioAssay)
Only some compounds are listed: those with a hit (about 2.1% of all), similar ones and a draw of the others.
Gli-Sufu block – blocks Gli-Sufu signaling in a luciferase reporter; Sufu-KO-LIGHT fibroblasts, Gli luciferase reporter luminescence; inhibition, % at 5 µM; actives 0.74% (n = 340,000);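 active = inhibition above about 55%, limit read from the data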
COUP-TFII inh – blocks human COUP-TFII nuclear receptor | HEK293T NGFI-A luciferase reporter, luminescence | AID 686940 | inhibition, % at 8.6 µM | actives 0.7% (n = 370,000);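 active = inhibition above a per-plate cutoff, mean inhibition of test wells between control levels plus 3 SD, cut at about 38% in these data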;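 also: cells cotransfected with COUP-TFII expression vector driving the NGFI-A reporter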
HIV Env fusion – inhibitors of HIV Env-mediated cell fusion | HeLa-JRFL Env/CEM21 cell fusion, luciferase | inhibition, % at 12.3 µM | actives 1.1% (n = 360,000) | AID 651610;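 active = mean replicate inhibition score of at least 50 and every replicate individually at or above 50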
aDG glyco up – increases alpha dystroglycan glycosylation; Pro5-aDG cells, alpha-DG glycosylation AlphaScreen (IIH6); 0% Pro5, 100% B10-LARGE cell signal; activation, % at 10 µM; actives 0.22% (n = 360,000); AID 624168;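 active = activation of at least 8% versus controls, or a plate z-score of at least 8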;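 also: Pro5 are CHO cells carrying HIG-tagged alpha-DG that lacks glycosylation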
GalR3 antagonist – blocks the human galanin receptor 3. inhibition, % at 3 µM. actives 0.44% (n = 360,000). O60755. HEK293 GalR3-CNG cAMP membrane potential fluorescence; galR3 body fused to GalR1 C-terminus;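 active = inhibition above the screen-wide average plus 3 SD, cut at about 13% in these data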;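 also: forskolin and galanin both at EC90 stimulate the cells; cAMP rise reported by CNG channel membrane potential dye signal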
Target sequence (O60755 1-299 limits assumed): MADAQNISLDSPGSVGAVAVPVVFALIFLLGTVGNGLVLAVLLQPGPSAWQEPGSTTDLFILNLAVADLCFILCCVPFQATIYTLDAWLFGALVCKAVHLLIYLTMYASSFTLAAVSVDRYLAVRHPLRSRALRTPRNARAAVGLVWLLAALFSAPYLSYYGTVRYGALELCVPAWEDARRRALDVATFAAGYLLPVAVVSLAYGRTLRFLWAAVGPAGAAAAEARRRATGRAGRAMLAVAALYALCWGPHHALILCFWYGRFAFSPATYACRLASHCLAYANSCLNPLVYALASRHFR
Gli antag conf – confirmation of Gli-SUFU pathway antagonists | shares compounds with Gli-Sufu block | Sufu-KO-LIGHT cells, Gli luciferase reporter, luminescence | inhibition, % at 5 µM | actives 40% (n = 2,500);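 active = mean inhibition at 5 µM reaching about 45%, limit read from the data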
SufuKO cytotox – cytotoxicity counter-screen for Gli-SUFU antagonists; shares compounds with Gli-Sufu block; actives 32% (n = 2,500); cytotoxicity, % at 5 µM; Sufu-KO-LIGHT cells cytotoxicity, ATP luminescence;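 active = mean cytotoxicity at 5 µM above about 25%, limit read from the data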;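 also: cells exposed to compound overnight for roughly 16 to 18 hours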
Wnt3a cs – Wnt3a reporter inhibition counter-screen; shares compounds with Gli-Sufu block; Wnt-LIGHT cells, Wnt3a-driven luciferase reporter, luminescence; inhibition, % at 6.25 µM; actives 20% (n = 2,500); AID 651995;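 active = mean inhibition above about 25%, limit read from the data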
Numbers stand for hits; - = inactive; ? = inconclusive; . = not tested or not shown.

SMILES	Gli-Sufu block	COUP-TFII inh	HIV Env fusion	aDG glyco up	GalR3 antagonist	Gli antag conf	SufuKO cytotox	Wnt3a cs
COc1cc2c(c(OC)c1OC)-c1ccc(SC)c(=O)cc1C(NC(=O)C(F)(F)F)CC2 (stereo not given)	-	-	-	-	-	60	61	41
CCN(C[C@H]1N[C@@](C)(C(=O)OC)[C@H]2C(=O)N(Cc3ccccc3)C(=O)[C@@H]12)C(=O)Nc1ccc(Cl)cc1	-	-	64	-	-	.	.	.
C[C@@H]1CN([C@@H](C)CO)C(=O)c2cc(NS(=O)(=O)c3ccc(F)cc3)ccc2O[C@@H](C)CCCCO[C@@H]1CN(C)C(=O)Nc1ccc(F)cc1	.	.	-	.	.	.	.	.
C[C@@H]1CCCCO[C@H](CN(C)Cc2ccncc2)[C@H](C)CN([C@@H](C)CO)C(=O)c2cc(NC(=O)Nc3cccc4ccccc34)ccc2O1	.	.	-	.	.	.	.	.
Cc1ccc(C)c(NC(=O)C2CCN(S(=O)(=O)c3ccc4c(c3)NC(=O)CO4)CC2)c1	60	-	-	-	-	-	-	-
CC1=CC(C)(C)N(S(=O)(=O)c2ccc(C)cc2)c2cc(C)ccc21	59	-	.	-	-	58	62	-
COc1cc(-c2noc(C)c2/C=C/c2ccc(OC(C)=O)cc2)cc(OC)c1OC	-	-	.	-	-	69	58	-
CCCNC(=O)N1CC2(CCN(S(=O)(=O)c3cccc(OC)c3)CC2)c2c(n(C)c3cc(OC)ccc23)[C@H]1CO	.	.	-	.	.	.	.	.
Cc1ccc(-c2nc(-c3ccccc3)no2)c(Cl)c1	67	-	-	-	-	69	80	103
CN(CC(=O)Nc1ccccc1Cl)C(=O)c1cccc(S(=O)(=O)N2CCN(c3ccc(F)cc3)CC2)c1	-	-	-	-	-	.	.	.
CC1Cn2c(CCc3ccccc3)nnc2S1 (stereo not given)	-	-	-	-	-	-	-	-
CC(C)N(Cc1ccccc1)S(=O)(=O)c1ccc(F)cc1	59	-	-	-	-	49	34	33
O=C(NCCN1CCCCC1)[C@@H]1[C@@H](CO)[C@@H]2Cn3c(cccc3=O)[C@@H]2N1Cc1ccccn1	.	.	-	.	.	.	.	.
C[C@@H]1CN([C@H](C)CO)C(=O)c2cc(C3=CCCCC3)cnc2O[C@@H]1CN(C)C(=O)Nc1ccc(F)cc1	.	.	-	.	.	.	.	.
O=C(Nc1cccc(Cl)c1)Nc1nnc(-c2ccncc2)s1	57	-	57	-	-	61	-	69
Cc1noc(C)c1NC(=O)N(C)C[C@H]1Oc2c(cccc2N(C)C)C(=O)N([C@@H](C)CO)C[C@@H]1C	.	.	-	.	.	.	.	.
CCc1c(C)nc2ncnn2c1N1CCN(S(=O)(=O)c2ccc(OC)cc2)CC1	60	-	-	-	-	47	26	-
Cc1cc(C(=O)N/N=C2/CC(C)CC(C)(C)C2)c(C)o1 (stereo not given)	-	-	-	-	-	-	-	-
COc1cc2[nH]c(=O)n(Cc3ccccc3Cl)c(=O)c2cc1OC	-	-	-	-	-	-	-	-
CCOc1ccc(-c2nnn(CC(=O)NCc3ccco3)n2)cc1	-	-	-	-	-	.	.	.
CCCc1sc(N/N=C/c2ccccn2)nc1-c1ccc(Br)cc1	63.9	-	.	-	-	80.5	-	87.8
CCCCCCCN1C2=NCCCN2c2ccccc21	59	-	-	-	-	-	-	-
Cc1cccc(NC(=O)c2cnn(-c3ccc(F)cc3)c2C2CCNCC2)c1C	-	-	-	-	-	-	-	-
O=C(C[C@H]1CC[C@@H]2[C@H](COC[C@H](O)CN2C(=O)Cc2ccccc2)O1)NC1Cc2ccccc2C1	.	.	-	.	.	.	.	.
Cc1[nH]n(-c2nc(-c3ccc(Cl)cc3)cs2)c(=O)c1N=Nc1ccc(O)cc1	70	-	-	-	-	71	35	29
SMILES	Gli-Sufu block	COUP-TFII inh	HIV Env fusion	aDG glyco up	GalR3 antagonist	Gli antag conf	SufuKO cytotox	Wnt3a cs
Cc1cc(C)c(S(=O)(=O)N2CCN(C(=O)c3c(C)nn(-c4ccccc4)c3Cl)CC2)c(C)c1	97.5	-	-	-	-	-	-	-
COC(=O)[C@]12C[C@H](CC(=O)NCc3cccc4ccccc34)C(=O)N(Cc3cccc4ccccc34)C1=C[C@H](C(C)(C)C)O[C@@H]2C	.	-	.	.	.	.	.	.
COc1ccccc1NC(=O)N1CCCC1C(=O)NCC1CCCO1 (stereo not given)	-	-	-	-	-	-	-	-
CCOC(=O)c1c(CSc2nc(C)cc(C)c2C#N)n(C)c2cc(Br)c(OC(C)=O)cc12	79	-	-	-	-	80	38	-
O=C(Cn1c(-c2ccccc2)c[n+]2ccsc12)c1ccc(Br)cc1	-	-	-	-	-	45	-	-
CCOc1ccc(-n2c(-c3ccc(Br)cc3)c[n+]3c2CCCCC3)cc1	86	-	-	-	18	88	46	-
Cc1nn(Cc2ccccc2)c(C)c1NC(=O)CCCn1nc([N+](=O)[O-])c(Cl)c1C	-	-	-	-	-	-	-	-
OCCCn1c(-c2ccccc2)csc1=Nc1ccccc1	-	-	-	-	-	.	.	.
C[C@@H]1CN([C@@H](C)CO)C(=O)c2cccc(NS(=O)(=O)c3cccs3)c2O[C@@H]1CN(C)S(=O)(=O)c1cccs1	.	.	-	.	.	.	.	.
Cc1ccccc1NC(=O)c1onc2c1CCCC2	56	-	.	-	-	-	-	-
Cc1ccn(CCSCC(=O)O)n1	-	-	-	-	-	-	-	-
CCC(Sc1nc(=O)cc(N)n1-c1ccccc1)C(=O)Nc1cc(C)on1 (stereo not given)	-	-	.	-	-	.	.	.
CCc1n[nH]c(=S)n1/N=C/c1cccc2ccccc12	-	-	?	-	-	.	.	.
Cc1cc(C(=O)Nc2ccc3c(c2)C(=O)N(C)[C@@H]2CC[C@@H](CC(=O)N[C@@H](C)c4ccccc4)O[C@@H]2CO3)no1	.	.	-	.	.	.	.	.
c1ccc2c(Nc3ccc4c(c3)OCCO4)c3c(nc2c1)CCCC3	-	-	-	-	-	-	-	-
O=C(C[C@@H]1C[C@@H]2c3cc(NC(=O)c4cccnc4)ccc3O[C@@H]2[C@H](CO)O1)NCC1CC1	.	.	-	.	.	.	.	.
O=C(NN=C1CCCCCC1)c1ccncc1	-	-	-	-	-	.	.	.
CC(=O)c1cnc(N2CCCCC2)nc1C	56	-	-	-	-	-	29	-
CC(C)N1CCC(N2CCN(CCCc3ccccc3)CC2CCO)CC1 (stereo not given)	60	-	-	-	-	-	27	-
CC(=O)Nc1cccc(NC(=O)/C=C/c2ccc(S(=O)(=O)N3CCOCC3)cc2)c1	-	-	-	-	-	.	.	.
Cc1cc[n+](Cc2ccc([N+](=O)[O-])cc2)cc1	-	-	-	-	-	.	.	.
